# High-throughput results (PubChem BioAssay)
# CYP2C19 activ: activators of human cytochrome P450 2C19. recombinant CYP2C19, luciferin-H EGE luminescence; stronger effect = higher value; 0 = fully inhibited enzyme, 1 = untreated enzyme. AID 1025. P33261. 96,000 tested, under 10 active. activation factor at 5 µM;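 active = activation factor of at least 2 at 5 µM in the primary screen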;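 also: 0 = wells with 2.5 mM tranylcypromine and 1 = vehicle-only wells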
# Target sequence (P33261 whole entry, looked up): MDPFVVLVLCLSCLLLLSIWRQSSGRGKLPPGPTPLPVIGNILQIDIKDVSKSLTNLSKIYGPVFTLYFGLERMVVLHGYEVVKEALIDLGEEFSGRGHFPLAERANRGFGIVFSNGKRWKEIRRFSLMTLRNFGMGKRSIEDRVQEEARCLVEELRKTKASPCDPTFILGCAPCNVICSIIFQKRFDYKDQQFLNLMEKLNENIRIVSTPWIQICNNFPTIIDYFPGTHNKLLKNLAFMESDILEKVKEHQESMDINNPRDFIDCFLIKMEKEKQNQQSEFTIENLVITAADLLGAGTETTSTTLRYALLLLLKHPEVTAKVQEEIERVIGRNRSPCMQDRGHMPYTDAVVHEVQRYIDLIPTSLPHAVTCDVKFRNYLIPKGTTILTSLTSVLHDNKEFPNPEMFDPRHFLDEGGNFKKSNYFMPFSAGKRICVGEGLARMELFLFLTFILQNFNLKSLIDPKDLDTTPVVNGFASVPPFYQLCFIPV
# CYP2C9 act: activators of human CYP2C9 | P11712 | recombinant CYP2C9, luciferin-H conversion, luminescence; stronger effect = higher value; factor 1 = untreated enzyme, 0 = blocked | activation factor at 5 µM | 1.4% of 96,000 active | AID 1024;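 active = activation factor of 2 or more for CYP2C9 at a 5 µM dose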;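 also: 0 = sulfaphenazole-blocked wells and 1 = vehicle-only wells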
# CYP2C9 inhib: human CYP2C9 inhibition. AID 777. inhibition, % at 5 µM. CYP2C9 Supersomes, luciferin-H conversion, luminescence. 20% of 96,000 active. P11712;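 active = blocking of liver enzyme CYP2C9 beyond about 50% at 5 µM, limit read from the data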
# CYP2C19 inh: human CYP2C19 inhibition; P33261; CYP2C19 Supersomes, luciferin-H EGE luminescence, 30 min; inhibition, % at 5 µM; 21% of 96,000 active; AID 778;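 active = CYP2C19 inhibition above a set limit at 5 µM in the primary screen, cut at about 50% in these data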;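 also: plate controls were negative control wells for no effect and 2.5 mM tranylcypromine positive control for full effect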
# PLAP activator: activators of human placental alkaline phosphatase; 1.2% of 96,000 active; purified PLAP enzyme, luminescent substrate read-out; stronger effect = higher value; P05187; activation fold at 20 µM; in the data active = activation fold above about 2
# Starred values were filed as active, the others as inactive; . = no result shown. Sampled rows, rich in hits. Any-hit rate of the full collection: about 31%.
SMILES,CYP2C19 activ,CYP2C9 act,CYP2C9 inhib,CYP2C19 inh,PLAP activator
CCC(CC)c1nnc(NC(=O)c2c(C)nn(Cc3ccccc3Cl)c2C)s1,0.8,0.5,52*,19,1.3
Oc1ccc(Br)cc1-c1cc(-c2ccc(Cl)cc2)n[nH]1,1,0.9,13,2,1.3
COc1cccc(C2CC(C(F)(F)F)n3ncc(C(=O)NCC4CCCO4)c3N2)c1 (stereo not given),0.7,0.4,60*,33,1.6
O=C(c1ccccc1F)N1CCN(CC2CC3C=CC2C3)CC1 (stereo not given),0.3,0.9,6,69*,1.1
C=CCn1cnc2scc(-c3ccc(CC)cc3)c2c1=O,0.1,0.5,53*,93*,1
Cc1ccc(-c2nn(-c3ccccc3)cc2C2CC(c3cccs3)=NN2C(=O)CCCC(=O)O)cc1 (stereo not given),0.9,0.4,61*,9,1.5
CC1=C(C(=O)NC2CCCC(C)C2C)C2(CCCCC2)OC1=O (stereo not given),0.8,0.9,10,18,1
CCN(CC)S(=O)(=O)c1ccc2oc(C(=O)Nc3ccc(OC)cc3OC)c(C)c2c1,1,0.9,12,2,1
O=C(NCCCc1ccccc1)c1ccc(Br)o1,0,0.5,51*,96*,1.1
Cc1cc(C)nc(SCC(=O)N/N=C/c2cccn2-c2ccc(O)cc2)n1,0.8,0.5,55*,17,1.1
Cc1cc(OC(C)C)c2c(-c3ccccc3)cc(=O)oc2c1,0.6,0.2,80*,43,0.9
O=S(=O)(c1ccc(Oc2ccc(Cl)cc2)c(S(=O)(=O)N2CCCCC2)c1)N1CCCCC1,0.9,0.6,39,8,1.1
CCOC(=O)c1cc(S(=O)(=O)N2CCN(C(=O)OCC)CC2)cn1C,0.8,0.8,19,24,1.1
COc1ccc(Nc2nnc(SCc3cc(=O)n4ccsc4n3)s2)cc1,0.5,0.6,41,49,1.2
CC(=O)C1=C(C)NC(=O)NC1c1cccc(O)c1 (stereo not given),0.5,1,-2,45,1.1
Cc1cccc(C)c1NC(=O)CSc1nnnn1C,1.1,1.2,-16,-13,1.4
Cc1onc(-c2ccccc2Cl)c1C(=O)Nc1cccnc1,0.8,0.9,15,19,1.1
C=CCc1c(C)nc(SC)nc1Nc1ccc(C(=O)O)cc1,1.2,1.2,-16,-15,1.1
Cc1ccc(C2NNC(=O)C2NC(=O)c2ccccc2)cc1 (stereo not given),0.4,0.8,23,60*,1.9
COc1cc(NC(=O)c2cccs2)cc(OC)c1,0.8,0.8,21,23,0.8
O=C(CN(Cc1ccccc1)S(=O)(=O)c1ccccc1)N/N=C/c1ccc2c(c1)OCO2,0.5,0.3,74*,53*,1.3
[O-][n+]1c2ccc3nonc3c2nn1-c1ccccc1Cl,0.6,0.8,20,43,0.9
CC(=O)N/C(=C/c1ccc2c(c1)OCO2)C(=O)NCCCO,1.1,1.2,-23,-14,1
CCCCCOc1ccc(NC(=O)CCCC(=O)O)cc1,1.1,1,1,-6,1.4
Cc1ccn2c(C(=O)N/N=C\c3cccs3)c(C)nc2c1,0.5,0.5,52*,47,1.6
SMILES,CYP2C19 activ,CYP2C9 act,CYP2C9 inhib,CYP2C19 inh,PLAP activator
CC(CC(=O)O)CC(=O)Nc1ccccc1C(=O)O (stereo not given),1.2,1.2,-18,-18,1
Cc1nc2ccccc2c(=O)n1NC(=O)c1ccccc1Cl,1,0.6,44,-2,0.9
Cc1nn(CC(=O)O)c2ccccc12,1.2,0.8,23,-15,0.9
CC(C)COc1ccc(-c2nnc(-c3ccncc3)o2)cc1,0.2,0.6,42,78*,1.2
CCn1c(SCC(=O)c2ccc(O)c(O)c2)nnc1-c1ccccc1,0,0.8,24,98*,.
CN(C)C(=O)CSc1nnc(CCCCCNC(=O)OC(C)(C)C)o1,0.8,0.8,21,20,1.2
O=C(Nc1nc(-c2ccc(S(=O)(=O)N3CCCC3)cc2)cs1)C1COc2ccccc2O1 (stereo not given),0.4,0.1,92*,62*,1.3
c1ccc(Cn2nnnc2CN2CCN(c3ncccn3)CC2)cc1,0.8,0.1,93*,19,0.9
CCOc1ccccc1NC(=O)N1CCC(c2nc3ccccc3[nH]2)CC1,0.4,1.5,-47,63*,1.3
COc1cc(NC(=O)CS(=O)(=O)c2ccccc2)cc(OC)c1OC,0.3,0.7,31,66*,0.9
CCOC(=O)c1cnc(SC2CCc3ccccc3C2=O)nc1N (stereo not given),0.2,1.3,-29,81*,1.4
CCCc1[nH]c(=O)c(C#N)c2c1COC(C)(C)C2,0.3,0.8,20,66*,1
CCCOC(=S)N/C(=N\S(=O)(=O)c1ccccc1)c1ccccc1,0.6,0.3,67*,37,1.2
CCCCN1C(=O)C(O)(CC(=O)c2c(C)n[nH]c2C)c2cc(Br)ccc21 (stereo not given),0.2,0.7,30,81*,1.5
CCC(C(=O)Nc1nccs1)(C(F)(F)F)C(F)(F)F,0.9,0.2,78*,6,0.9
Cc1ccc(-c2nn(-c3ccccc3)cc2CN(Cc2ccccc2)C(=O)c2ccco2)o1,0.7,0.3,70*,26,1.3
Cc1cc(NC(=O)c2ccccc2Cl)no1,1.2,1.3,-27,-18,1.1
CCCn1nc(C(=O)NCCc2ccc(S(N)(=O)=O)cc2)c2ccccc2c1=O,1.1,0.6,36,-14,1.1
Cc1ccc(N(C(=O)C(F)(F)F)C(C(=O)NC2CCCCC2)c2cccs2)cc1 (stereo not given),0.7,0.4,55*,31,1
N#Cc1nc(-c2cccs2)oc1N1CCN(c2ccccc2)CC1,0.6,0.6,39,41,1
COc1ccccc1CN1C(=O)CN(C2CCCCCC2)C(=O)C1c1ccc(F)cc1 (stereo not given),0.4,0.6,44,57*,0.9
COc1ccc(CNS(=O)(=O)c2ccc(OC)cc2)cc1,0.2,1.3,-28,76*,1.5
COc1ccc(C2C=C(c3ccccc3)Nc3nnnn32)cc1 (stereo not given),0.1,0.3,74*,90*,0.9
O=S(=O)(C=C(c1ccccc1)c1ccccc1)c1ccccc1,0.3,0.7,32,66*,1
CCN1CCN(C(c2cc3cc4c(cc3[nH]c2=O)OCO4)c2nnnn2C(C)(C)CC)CC1 (stereo not given),1.2,1.2,-16,-16,1.3
O=S(=O)(NCCOCCNS(=O)(=O)c1ccccc1)c1ccccc1,0.9,1.1,-5,9,0.9
Cc1cccc(OCC(=O)Nc2sc3c(c2C#N)CCC3)c1,1,0.5,49,-2,1
O=C(CCCCCC(=O)N(CCO)CCO)N(CCO)CCO,1,0.9,6,-1,1.5
CC12CCC(C(=O)Nc3ncc([N+](=O)[O-])s3)(OC1=O)C2(C)C (stereo not given),1.2,1.1,-6,-19,0.7
